Source: PubChem BioAssay (EPA / NIEHS)
Inconclusive results are not listed. More than one record can exist for a structure, and the calls need not agree. Calls of active or inactive are those of the source. The calls were made as follows, unless noted: active = hit-call score of the fitted dose curve at least 0.9, where 1 is the maximum; inactive = score below 0.9.

What was measured:
[1] = read-out: Signal transducer and activator of transcription 3 (Homo sapiens) (UniProt P40763); experiment: LTEA_HepaRG_STAT3: Life Technologies and Expression Analysis (LTEA) Assay for Signal transducer and activator of transcription (STAT3) using HepaRG (AID 2283529); details: mRNA level, 48 h; actives raise or lower the signal
Outline: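 Differentiated HepaRG cells, serum-free induction medium, dosed 48 h in duplicate, 8 half-log concentrations from 100 uM in 0.5% DMSO. STAT3 mRNA by qRT-PCR, normalised to ACTB, GAPDH, POLR2A; bidirectional fit versus DMSO.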

[2] = read-out: solute carrier (SLCO1B1), SLCO1B1 (gene 10599); experiment: LTEA_HepaRG_SLCO1B1: Life Technologies and Expression Analysis (LTEA) Assay for solute carrier (SLCO1B1) using HepaRG (AID 2283530); details: mRNA level, 48 h; actives raise or lower the signal
Outline: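 SLCO1B1 transcript levels were quantified by TaqMan qRT-PCR using three housekeeping genes for normalization. This followed 48 h chemical exposure (100 uM top, half-log, 8 points, 0.5% DMSO) of HepaRG liver cells, with gain or loss fitted relative to DMSO.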

[3] = read-out: sulfotransferase 2A1 (SULT2A1), SULT2A1 (gene 6822); experiment: LTEA_HepaRG_SULT2A1: Life Technologies and Expression Analysis (LTEA) Assay for sulfotransferase 2A1 (SULT2A1) using HepaRG (AID 2283531); details: mRNA level, 48 h; actives raise or lower the signal
Outline: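 Expression change of SULT2A1, by qRT-PCR with three housekeeping-gene normalization, was scored bidirectionally versus DMSO. Cells: differentiated HepaRG, dosed in duplicate for 48 h across 8 points, highest 100 µM, half-log dilution, 0.5% DMSO.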

[4] = read-out: Transforming Growth Factor (TGFA), TGFA (gene 7039); experiment: LTEA_HepaRG_TGFA: Life Technologies and Expression Analysis (LTEA) Assay for Transforming Growth Factor (TGFA) using HepaRG (AID 2283532); details: mRNA level, 48 h; actives raise or lower the signal
Outline: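 Differentiated HepaRG cells exposed 48 hours in serum-free induction medium, 0.5% DMSO vehicle, 8-point half-log series from 100 uM, in duplicate. TGFA mRNA by TaqMan qRT-PCR, normalised to ACTB, GAPDH, POLR2A; bidirectional fit versus DMSO.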

[5] = read-out: Transforming Growth Factor (TGFB1), TGFB1 (gene 7040); experiment: LTEA_HepaRG_TGFB1: Life Technologies and Expression Analysis (LTEA) Assay for Transforming Growth Factor (TGFB1) Transporter using HepaRG (AID 2283533); details: mRNA level, 48 h; actives raise or lower the signal
Outline: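 TGFB1 transcript measured by qRT-PCR with normalisation to three housekeeping genes (ACTB, GAPDH, POLR2A); human HepaRG line treated in duplicate for 48 hr with an 8-point series topping at 100 uM, 0.5% DMSO vehicle, bidirectionally fitted.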

TIMP1, TIMP1 (gene 7076) = experiment: LTEA_HepaRG_TIMP1: Life Technologies and Expression Analysis (LTEA) Assay for TIMP1 using HepaRG (AID 2283534); details: mRNA level, 48 h; actives raise or lower the signal
Outline: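 Bidirectional change in TIMP1 transcript versus 0.5% DMSO, measured by TaqMan qRT-PCR with three housekeeping genes for normalization. HepaRG human liver cells dosed 48 h in duplicate, top concentration 100 uM with half-log dilutions.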

[6] = read-out: Tumor necrosis factor receptor 1 (TNFRSF1A), TNFRSF1A (gene 7132); experiment: LTEA_HepaRG_TNFRSF1A: Life Technologies and Expression Analysis (LTEA) Assay for Tumor necrosis factor receptor 1 (TNFRSF1A) using HepaRG (AID 2283535); details: mRNA level, 48 h; actives raise or lower the signal
Outline: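 mRNA measured by qRT-PCR (TaqMan, Fluidigm arrays) against ACTB/GAPDH/POLR2A housekeepers after 48 h chemical exposure of HepaRG cells. Top concentration 100 uM, half-log 8-point series, duplicates; vehicle 0.5% DMSO, both fit directions.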

[7] = read-out: Thyroid Hormone Responsive (THRSP), THRSP (gene 7069); experiment: LTEA_HepaRG_THRSP: Life Technologies and Expression Analysis (LTEA) Assay for Thyroid Hormone Responsive (THRSP) using HepaRG (AID 2283536); details: mRNA level, 48 h; actives raise or lower the signal
Outline: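 Differentiated HepaRG cells treated 48 h in serum-free induction medium with 8 half-log concentrations up to 100 uM (0.5% DMSO), duplicates. THRSP mRNA by TaqMan qRT-PCR normalised to ACTB, GAPDH, POLR2A; bidirectional fit versus DMSO.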

[8] = read-out: Cellular tumor antigen p53 (Homo sapiens) (UniProt P04637); experiment: LTEA_HepaRG_TP53: Life Technologies and Expression Analysis (LTEA) Assay for Tumor Protein P53 (TP53) using HepaRG (AID 2283537); details: mRNA level, 48 h; actives raise or lower the signal
Outline: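 TP53 transcript measured by qRT-PCR, normalized to three housekeeping genes, after 48 h treatment of human HepaRG cultures with chemicals from 100 uM downward in half-log steps (0.5% DMSO vehicle, serum-free induction medium). Up- or down-regulation fitted against DMSO.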

[9] = read-out: UDP glucuronosyltransferase (UGT1A1), UGT1A1 (gene 54658); experiment: LTEA_HepaRG_UGT1A1: Life Technologies and Expression Analysis (LTEA) Assay for UDP glucuronosyltransferase (UGT1A1) using HepaRG (AID 2283538); details: mRNA level, 48 h; actives raise or lower the signal
Outline: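 HepaRG cells, 0.5% DMSO vehicle, 48 h exposure in serum-free induction medium to 8-point half-log series topping at 100 uM, in duplicate. UGT1A1 mRNA by Fluidigm qRT-PCR, normalized to ACTB/GAPDH/POLR2A; bidirectional fit versus DMSO.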

[10] = read-out: X-box binding protein 1 (XBP1), XBP1 (gene 7494); experiment: LTEA_HepaRG_XBP1: Life Technologies and Expression Analysis (LTEA) Assay for X-box binding protein 1 (XBP1) using HepaRG (AID 2283540); details: mRNA level, 48 h; actives raise or lower the signal
Outline: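 XBP1 transcript by qRT-PCR (housekeeping-normalized: ACTB, GAPDH, POLR2A) after 48 h chemical treatment of HepaRG cells, 8-point half-log series topping at 100 uM, vehicle 0.5% DMSO. Gain and loss of signal fitted relative to DMSO.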

[11] = LTEA_HepaRG_LDH_cytotoxicity: Cytotoxicity Assessment in the Life Technologies and Expression Analysis (LTEA) Assay (AID 2283563; active = hit-call score of the fitted dose curve at least 0.9, where 1 is the maximum;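 as to AC50: LDH activity released into spent culture medium as a marker of cell death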)
Outline: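 LDH release into culture medium read after 48 h chemical treatment of HepaRG cells. Duplicate wells, eight-point half-log series topping at 100 uM, 0.5% DMSO vehicle and baseline.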

[12] = ATG_XTT_Cytotoxicity: Cytotoxicity Assessment in the Attagene TRANS-FACTORIAL HepG2 Assay (AID 2283584; active = hit-call score of the fitted dose curve at least 0.9, where 1 is the maximum)
Outline: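 Viability endpoint from XTT after 24 h chemical exposure of reporter-transfected human HepG2 liver cells; signal loss fitted relative to DMSO negative control.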

[13] = TOX21_p53_BLA_p2_viability: Viability Assessment in the Tox21 HCT-116 p53 Agonism Beta-lactamase Assay, Phase 2 (AID 2283591; active = hit-call score of the fitted dose curve at least 0.9, where 1 is the maximum;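 also: compound exposure lasted 16 h at 37 °C; actives lower the ATP signal meaning cytotoxicity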)
Outline: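 HCT116 p53-bla cells, 4000/well, dosed after 5 h plating (217-fold dilution of DMSO stocks) and incubated 16 h at 37C. Viability taken as cellular ATP by CellTiter-Glo luminescence after 30 min RT; signal loss marks cytotoxicity.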

[14] = biological target: Cellular tumor antigen p53 (Homo sapiens) (UniProt P04637); experiment: TOX21_p53_BLA_p3_ratio: Tox21 HCT-116 p53 Agonism Beta-lactamase Assay, Ratio, Phase 3 (AID 2283596; active = hit-call score of the fitted dose curve at least 0.9, where 1 is the maximum)
Cellular tumor antigen p53 (Homo sapiens), sequence (P04637 whole entry, looked up): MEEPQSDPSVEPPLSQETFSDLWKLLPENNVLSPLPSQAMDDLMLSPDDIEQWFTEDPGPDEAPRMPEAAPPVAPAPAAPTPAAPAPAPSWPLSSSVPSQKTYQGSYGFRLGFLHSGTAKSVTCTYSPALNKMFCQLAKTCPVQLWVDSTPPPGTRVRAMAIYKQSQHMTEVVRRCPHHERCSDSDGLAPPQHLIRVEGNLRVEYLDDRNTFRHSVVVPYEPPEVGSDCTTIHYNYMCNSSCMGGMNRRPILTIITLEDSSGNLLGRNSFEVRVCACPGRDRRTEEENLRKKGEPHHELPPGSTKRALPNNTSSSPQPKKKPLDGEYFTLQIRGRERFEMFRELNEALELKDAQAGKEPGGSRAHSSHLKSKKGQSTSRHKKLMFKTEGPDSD
Outline: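 HCT116 p53-bla cells (4000/well) given compound in DMSO (217-fold dilution) after 5 h, incubated 16 h at 37C. CCF4-AM substrate 2 h at room temperature; 460/530 nm emission ratio, gain fitted against DMSO.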

[15] = TOX21_p53_BLA_p4_viability: Viability Assessment in the Tox21 HCT-116 p53 Agonism Beta-lactamase Assay, Phase 4 (AID 2283597; active = hit-call score of the fitted dose curve at least 0.9, where 1 is the maximum;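 also: hits lower the luminescence signal meaning cytotoxicity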)
Outline: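 Following a 16 h exposure at 37C, the treated HCT116 wells were first read for the FRET ratio. They were then lysed with CellTiter-Glo, and ATP luminescence was recorded after 30 min at room temperature.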

[16] = read-out: UDP glucuronosyltransferase (UGT1A6), UGT1A6 (gene 54578); experiment: LTEA_HepaRG_UGT1A6: Life Technologies and Expression Analysis (LTEA) Assay for UDP glucuronosyltransferase (UGT1A6) using HepaRG (AID 2283539); details: mRNA level, 48 h; actives raise or lower the signal
Outline: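 Expression was quantified by TaqMan qRT-PCR on Fluidigm arrays with ACTB/GAPDH/POLR2A normalization and bidirectional fitting against 0.5% DMSO. HepaRG cells (~100,000/well) were treated in duplicate for 48 h at eight half-log concentrations up to 100 uM in serum-free induction medium.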

[17] = read-out: succinate dehydrogenase complex iron sulfur subunit B (SDHB), SDHB (gene 6390); experiment: LTEA_HepaRG_SDHB: Life Technologies and Expression Analysis (LTEA) Assay for succinate dehydrogenase complex iron sulfur subunit B (SDHB) using HepaRG (AID 2283528); details: mRNA level, 48 h; actives raise or lower the signal
Outline: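 SDHB transcript level read by TaqMan qRT-PCR, housekeeping-normalised (ACTB, GAPDH, POLR2A), after 48 h chemical treatment of plated HepaRG cells; eight concentrations top 100 uM, half-log steps, 0.5% DMSO, duplicates; fitted both directions against DMSO.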

[18] = biological target: Cellular tumor antigen p53 (Homo sapiens) (UniProt P04637); experiment: TOX21_p53_BLA_p2_ratio: Tox21 HCT-116 p53 Agonism Beta-lactamase Assay, Ratio, Phase 2 (AID 2283592; active = hit-call score of the fitted dose curve at least 0.9, where 1 is the maximum)
Outline: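 Gain-of-signal p53 agonism was scored from the beta-lactamase FRET ratio (460/530 nm, 405 nm excitation) in HCT116 cells treated 16 h at 37C, 5% CO2, with DMSO serving as negative control and baseline.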

[19] = TOX21_p53_BLA_p3_viability: Viability Assessment in the Tox21 HCT-116 p53 Agonism Beta-lactamase Assay, Phase 3 (AID 2283593; active = hit-call score of the fitted dose curve at least 0.9, where 1 is the maximum;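 also: cells exposed to compound for 16 h before reading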)
Outline: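 HCT116 cells, 4000/well, dosed 5 h after plating by pin transfer (217-fold dilution from DMSO stock) and incubated 16 h at 37C, 5% CO2. Viability read as ATP luminescence with CellTiter-Glo after 30 min at room temperature.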

Measured: AC50

Signal transducer and activator of transcription 3 (Homo sapiens), sequence (P40763 whole entry, looked up): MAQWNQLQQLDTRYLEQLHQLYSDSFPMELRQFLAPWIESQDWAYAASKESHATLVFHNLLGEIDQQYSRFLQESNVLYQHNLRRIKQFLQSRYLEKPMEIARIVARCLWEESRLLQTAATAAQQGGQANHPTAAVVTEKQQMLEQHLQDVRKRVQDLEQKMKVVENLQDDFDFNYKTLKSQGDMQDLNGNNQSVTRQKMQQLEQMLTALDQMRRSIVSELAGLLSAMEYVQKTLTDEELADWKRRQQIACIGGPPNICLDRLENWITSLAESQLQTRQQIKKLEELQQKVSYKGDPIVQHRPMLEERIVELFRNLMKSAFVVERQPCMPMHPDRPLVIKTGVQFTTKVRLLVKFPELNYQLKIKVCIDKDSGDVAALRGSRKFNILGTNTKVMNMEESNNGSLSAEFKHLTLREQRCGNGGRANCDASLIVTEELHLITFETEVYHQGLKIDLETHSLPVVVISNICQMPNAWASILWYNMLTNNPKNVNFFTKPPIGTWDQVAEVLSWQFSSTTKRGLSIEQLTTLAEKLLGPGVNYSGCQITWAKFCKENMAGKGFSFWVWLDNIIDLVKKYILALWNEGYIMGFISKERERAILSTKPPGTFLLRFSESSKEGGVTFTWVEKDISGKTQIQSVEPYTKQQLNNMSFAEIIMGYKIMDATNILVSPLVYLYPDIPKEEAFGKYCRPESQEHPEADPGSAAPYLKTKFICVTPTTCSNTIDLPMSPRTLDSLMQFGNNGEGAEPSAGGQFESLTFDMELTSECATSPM

COc1ccc2c(c1)c(CC(=O)O)c(C)n2C(=O)c1ccc(Cl)cc1
inactive: [1] | [2] | [3] | [4] | [5] | TIMP1, TIMP1 (gene 7076) | [6] | [7] | [8] | [9] | [10] | [11] | [12] | [13] | [14] | [15]

CCCCCCCCCCCC(=O)OC
inactive: [1] | [2] | [3] | [4] | [5] | TIMP1, TIMP1 (gene 7076) | [6] | [7] | [9] | [16] | [10] | [11] | [12] | [13] | [14]

CCCCOC(=O)CCCCCCCCC(=O)OCCCC
inactive: [17] | [1] | [2] | [4] | [5] | TIMP1, TIMP1 (gene 7076) | [6] | [7] | [8] | [9] | [10] | [11] | [18] | [19] | [15]

CCCc1cc(=O)[nH]c(=S)[nH]1
inactive: [17] | [1] | [2] | [4] | TIMP1, TIMP1 (gene 7076) | [6] | [7] | [9] | [10] | [11] | [13] | [18] | [19] | [14] | [15]

Cc1cc(=O)[nH]c(=S)[nH]1
inactive: [17] | [1] | [2] | [4] | [5] | TIMP1, TIMP1 (gene 7076) | [6] | [7] | [8] | [9] | [10] | [11] | [13] | [19] | [14] | [15]

Nc1ccccc1N
active: [17] 85.1 µM | [2] 69.5 µM | [4] 50 µM | [5] 29.6 µM | [6] 50 µM | [7] 50 µM | [9] 85 µM | [10] 88.2 µM | [11] 68.6 µM | [14] 68.5 µM | [15] 23 µM
inactive: [1] | TIMP1, TIMP1 (gene 7076) | [13] | [18] | [19] | [14] | [15]

Nc1nc(N)c2nc(CNc3ccc(C(=O)N[C@@H](CCC(=O)O)C(=O)O)cc3)cnc2n1
active: [13] 11.8 nM | [18] 30.8 nM | [19] 38.1 nM | [14] 0.0688 µM | [15] 0.0491 µM
inactive: [17] | [1] | [2] | [4] | TIMP1, TIMP1 (gene 7076) | [6] | [7] | [8] | [9] | [16] | [10] | [12] | [13] | [18] | [14] | [15]

CN1CCCC1=O
inactive: [1] | [2] | [3] | [4] | [5] | TIMP1, TIMP1 (gene 7076) | [6] | [7] | [8] | [9] | [16] | [10] | [11] | [12] | [18] | [14] | [15]
